DAGLB inh: blocks human DAGLB lipase activity | Q8NCG7 | HEK293T DAGLB membrane lysate, EnzChek fluorogenic substrate | 0.059% of 340,000 active | inhibition, % at 5.17 µM | AID 504411; in the data active = inhibition above about 34%;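 note: 0% = enzyme with vehicle and 100% = wells lacking enzyme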
rCAG RNA binder: molecules binding r(CAG) RNA repeats; r(CAG) RNA repeat, TO-PRO-1 dye displacement fluorescence; inhibition, % at 3 µM; AID 651821; 1.3% of 370,000 active;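 active = inhibition above the plate cutoff, the mean of all test compounds on that plate plus 3 SD, cut at about 35% in these data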;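 note: 0% = DMSO alone and 100% = 100 µM mitoxantrone as full dye displacement; higher means more dye released from RNA so lower well fluorescence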
NadD inh: blocks S. aureus nicotinate mononucleotide adenylyltransferase; inhibition, % at 20 µM; 0.78% of 360,000 active; purified NadD enzyme, colorimetric absorbance read-out; AID 602399; in the data active = inhibition above about 26%
Pemphigus Ab inh: blocks pemphigus antibody binding to human desmoglein-3 | 0.48% of 310,000 active | AID 588358 | binding (percent of control), % at 10 µM | DSG3-coupled beads, scFv-anti-DSG3-GFP binding, flow cytometry; hits give low values;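 active = binding more than 3 SD below its plate's average and above zero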;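 note: hits lower antibody fragment binding to DSG3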
MsrA inhibitor: inhibitors of bovine MsrA. 0.75% of 360,000 active. purified bovine MsrA, absorbance read-out. inhibition, % at 15.5 µM. AID 651718;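 note: 0% = vehicle wells with enzyme and 100% = reference inhibitor wells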
MsrA act: activators of bovine methionine sulfoxide reductase A; purified bovine MsrA, absorbance read-out; activation, % at 10.6 µM; 0.3% of 360,000 active; in the data active = activation above about 7.5%;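 note: 0% = vehicle and 100% = reference activator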
MsrA conf: confirmation of bovine MsrA inhibitors. shares compounds with MsrA inhibitor. purified bovine MsrA, absorbance read-out. 41% of 2,300 active. inhibition, % at 15.5 µM;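 note: coupled to thioredoxin reductase with NADPH and selenocystamine and DMSO as substrate; 0% = vehicle only and 100% = full effect of reference inhibitor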
* marks the source's active call; other numbers are inactive results; / = not tested or not shown. A selection: hits, their analogues and other compounds. The true share with any hit is near 3.2%. Cut-off read from the data, not from the text of the source, unless noted: active = inhibition above about 4.5%; inactive = the rest.

SMILES	DAGLB inh	rCAG RNA binder	NadD inh	Pemphigus Ab inh	MsrA inhibitor	MsrA act	MsrA conf
COc1ccc(NS(=O)(=O)c2cccc(C(=O)N/N=C/c3cn(-c4ccccc4)nc3-c3ccccc3)c2)cc1	1.4	3.9	12.5	76.2	1.0	-2.2	/
COC(=O)[C@@]12C[C@@H](CC(=O)NCC34CC5CC(CC(C5)C3)C4)C(=O)N(Cc3ccccc3)C1=CCC(C)(C)C2	/	11.0	/	/	2.2	/	/
COc1cc(/C=N/Nc2ccccn2)cc(OC)c1O	3.9	2.8	3.7	105.2	6.0*	-4.3	4.5
CCOc1ccc(NS(=O)(=O)c2ccc(NS(C)(=O)=O)cc2)cc1	1.7	2.1	-3.1	97.2	-1.0	1.0	/
Cc1cc2ccccn2c1C(=O)Nc1ccccc1	-1.5	-0.8	6.4	103.9	5.1*	-5.1	1.8
Cc1ccc(CN2CCCCC(NC(=O)c3cccc([N+](=O)[O-])c3)C2=O)cc1 (stereo unspecified)	/	4.2	/	/	/	/	/
COc1ccc(CCN2C(=O)C(O)=C(C(=O)c3ccco3)C2c2cccs2)cc1OC (stereo unspecified)	2.7	6.2	8.8	90.2	4.7*	-12.1	1.8
Cc1c(NC(=S)N/N=C/C=C/c2ccccc2)c(=O)n(-c2ccccc2)n1C	-1.9	1.7	6.0	110.5	6.4*	-5.7	6.8*
Cc1c(CC(=O)N[C@@H](C)C(=O)O)c(=O)oc2cc3occ(-c4ccccc4)c3cc12	-0.7	31.5	-1.9	97.8	-0.2	-2.3	/
Nc1ccc2c(c1)C(=O)c1ccc(N)cc1-2	9.3	7.1	3.2	91.8	1.0	-5.0	/
Cc1cccc(N2O[C@H]3C=C[C@@H]2C3)n1	/	9.9	/	/	0.5	/	/
N#Cc1nc(-c2cccs2)oc1N1CCOCC1	-0.3	1.4	1.2	100.9	5.1*	-4.3	1.5
COc1ccc(C(=O)N/C(=C\c2cn(C)c3ccccc23)C(=O)NCCCN2CCOCC2)cc1	1.7	-0.2	-9.8	100.2	5.3*	-7.2	3.5
COc1ccc(/C=C2/CN(Cc3ccc(OC)cc3OC)C3=N[C@H](c4ccccc4)CC(=O)N32)cc1	/	5.7	/	/	/	/	/
O=C(Cn1nc2ccccc2n1)N/N=C/c1cc([N+](=O)[O-])ccc1O	9.6	21.7	-1.7	100.0	4.7*	-3.7	4.4
C=CCn1c(-c2ccccc2)nc(=S)c2c1CC(C)(C)OC2	0.3	-4.7	2.5	98.1	5.1*	-3.9	3.9
CCN(CC)c1ccc(/C=N/NC(=O)Cc2ccc(OC)c(OC)c2)cc1	4.2	-3.4	-4.3	/	5.2*	-6.7	2.3
COc1cc(/C=N/NC(=O)c2ccncc2)ccc1OCCN1CCCCC1	1.4	0.8	-4.2	98.1	5.4*	3.4	2.4
COc1ccc(/C=C/C(=O)Nc2ccccc2C(=O)O)cc1OC	5.0	10.2	-3.5	117.8	5.2*	-10.8	5.4*
O=C(/C=C/c1ccccc1)NC(=O)c1ccccc1O	0.1	4.6	-8.9	90.2	0.7	-3.6	/
COc1cccc2cc(-c3csc(CCn4nc(C)cc4C)n3)c(=O)oc12	-3.6	12.3	11.0	97.5	5.5*	-8.7	2.1
COc1cc(/C=N/NC(=O)c2nc3ccccn3c2C)cc(OC)c1O	-0.5	-1.2	-4.4	114.7	6.3*	-6.0	5.1*
CC(C)C[C@H]1CN([C@@H](Cc2ccc(O)cc2)CN2CCC[C@@H]2CN2C(=O)C(=O)NC[C@@H]2Cc2ccccc2)C(=O)C(=O)N1CC1CCCCCC1	5.5	5.0	29.1	104.2	0.3	-2.3	/
COc1ccc(-c2cc(C(F)(F)F)n3nc(C(=O)O)nc3n2)cc1	1.2	1.3	-7.5	101.9	5.1*	-4.8	4.1
CC1(c2nnnn2-c2ccc3c(c2)OCCO3)CCC(=O)N1CCc1c[nH]c2ccccc12 (stereo unspecified)	/	3.0	-3.5	/	-0.8	-1.1	/
Cc1nnn(-c2nonc2N)c1C(=O)N/N=C/c1ccccc1O	3.1	0.8	-1.3	/	0.4	-0.3	/
COc1ccc(/C=N/NC(=O)c2c(C)nc3ccc(Cl)cn23)cc1OC	-1.9	-0.1	-1.2	120.0	6.2*	-0.6	5.3*
COc1ccc(-c2cc(C(F)F)nc(-n3nc(C)cc3C)n2)cc1	-4.6	-7.4	1.5	100.7	14.9*	-3.1	15.7*
COCCNC(=O)c1ccc(N2CC3CC(C2)c2cccc(=O)n2C3)c(NC(=O)c2ccccc2Cl)c1 (stereo unspecified)	-1.4	-0.8	-1.3	113.1	1.9	0.2	/
